Source: PubChem BioAssay (NCATS)
Values without a mark were called inactive. Inconclusive results are not listed. Where a call stands in place of a potency, no number is given. Activity calls are given as the source filed them. Calls follow the shape of the dose curve; as a rule, active = well fitted curve in the direction sought with a large enough effect; inconclusive = small, poorly fitted or top-dose-only effect, or another doubt; inactive = no such curve, though single readings can be large; an effect the other way counts as inactive or inconclusive.

Target: Cytochrome P450 3A4 (Homo sapiens) (UniProt P08684)
Assay: qHTS Assay for Inhibitors and Substrates of Cytochrome P450 3A4 (AID 884); also: nearly all actives have a fitted effect of over 50% in size
Settings: recombinant CYP3A4, Luciferin-PPXE luminescence; series mostly up to 57.1 µM
In short: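 20 nM human CYP3A4 with 25 uM Luciferin-PPXE (at KM) in 200 mM KPO4, preincubated 10 min with compound; NADPH regeneration started a 60 min RT reaction. Luciferin detected by luminescence, normalized to 57 uM ketoconazole as full inhibition.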
Potency is read from the fitted curve at half-maximal effect.

Cytochrome P450 3A4 (Homo sapiens), sequence (P08684 whole entry, looked up): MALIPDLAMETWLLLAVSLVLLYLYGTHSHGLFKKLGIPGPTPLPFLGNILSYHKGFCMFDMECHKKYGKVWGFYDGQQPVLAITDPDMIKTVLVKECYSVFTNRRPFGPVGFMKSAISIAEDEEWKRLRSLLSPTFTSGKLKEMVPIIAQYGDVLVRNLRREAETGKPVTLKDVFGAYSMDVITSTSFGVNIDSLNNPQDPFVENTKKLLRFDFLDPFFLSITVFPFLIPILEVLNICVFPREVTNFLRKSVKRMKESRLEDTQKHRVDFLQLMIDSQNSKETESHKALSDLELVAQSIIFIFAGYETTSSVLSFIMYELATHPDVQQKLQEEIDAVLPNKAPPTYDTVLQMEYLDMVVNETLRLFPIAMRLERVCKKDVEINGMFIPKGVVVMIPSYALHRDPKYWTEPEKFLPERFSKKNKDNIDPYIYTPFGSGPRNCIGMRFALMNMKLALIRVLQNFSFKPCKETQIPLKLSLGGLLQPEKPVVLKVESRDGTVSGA

| SMILES | Potency |
| --- | --- |
| COc1cc2c(cc1OC)C1C(=O)c3c(cc4c(c3O)C=CC(C)(C)O4)OC1CO2 (stereo unspecified) | 15.8 µM (active) |
| COc1ccc(CC2c3cc(OC)c(OC)cc3CCN2C)cc1OC (stereo unspecified) | inactive |
| COC(=O)[C@H]1C(=O)c2ccccc2O[C@@](C(=O)OC)(c2ccccc2)[C@@H]1c1ccccc1 | 3.98 µM (active) |
| CC1CC[C@@]2(OC1)O[C@@H]1[C@@H](O)[C@H]3C4CC[C@H]5C[C@@H](O[C@@H]6O[C@H](CO)[C@H](O[C@@H]7O[C@H](CO)[C@@H](O)[C@H](O[C@@H]8OC[C@@H](O)[C@H](O)[C@H]8O)[C@H]7O[C@@H]7O[C@H](CO)[C@@H](O)[C@H](O[C@@H]8O[C@H](CO)[C@@H](O)[C@H](O)[C@H]8O)[C@H]7O)[C@H](O)[C@H]6O)[C@H](O)C[C@]5(C)C4CC[C@]3(C)[C@H]1[C@@H]2C (stereo partly specified) | inactive |

Target: Cytochrome P450 3A4 (Homo sapiens) (UniProt P08684)
Assay: qHTS Assay for Activators of Cytochrome P450 3A4 (AID 885); also: nearly all actives have a fitted effect of over 65% in size
Settings: recombinant CYP3A4, Luciferin-PPXE luminescence, 60 min; series mostly up to 57.1 µM
In short: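 20nM CYP3A4 + 25uM Luciferin-PPXE (=KM), 200mM KPO4; cpd 10 min RT; NADPH regen, 60 min RT; stop w/ detection buffer, 20 min; luminescence. Normalized to 57 uM ketoconazole.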

| SMILES | Potency | activity change, positive = activation |
| --- | --- | --- |
| COc1cc2c3cc1Oc1c(OC)c(OC)cc4c1[C@@H](Cc1ccc(O)c(c1)Oc1ccc(cc1)C[C@@H]3N(C)CC2)N(C)CC4 | inactive | – |
| CC1=C(CC[C@H](C)CO)O[C@@H]2C[C@@H]3[C@H]4CC[C@H]5C[C@@H](O)CC[C@]5(C)[C@@H]4CC(=O)[C@@]3(C)[C@@H]12 | 3.98 µM (active) | – |
| CC(=O)OC1CC[C@@]2(C)C3CC(=O)[C@]4(C)C(C(C)=O)=CCC4C3CC[C@H]2C1 (stereo partly specified) | 5.01 µM (active) | – |
| COc1cc2c(cc1OC)C1C(=O)c3c(O)cc4c(c3OC1CO2)C=CC(C)(C)O4 (stereo unspecified) | inactive | – |
| COc1ccc(-c2oc3cc(OC)ccc3c(=O)c2O)cc1 | inactive | – |
| CC(C)[C@]1(NC(=O)[C@@H]2C=C3c4cccc5[nH]cc(c45)C[C@H]3N(C)C2)O[C@@]2(O)C3CCCN3C(=O)[C@H](Cc3ccccc3)N2C1=O (stereo partly specified) | inactive | – |
| CC(C)C1C(=O)N2CCCC2[C@]2(O)O[C@@](NC(=O)[C@@H]3C=C4c5cccc6[nH]cc(c56)C[C@H]4N(C)C3)(C(C)C)C(=O)N12 (stereo partly specified) | inactive | – |
| CC1=C2C(=COC(C)C2C)C(=O)C(C(=O)O)=C1O (stereo unspecified) | inactive | – |
| O=S(=O)(O)c1cc(N=C=S)ccc1/C=C/c1ccc(N=C=S)cc1S(=O)(=O)O | inactive | – |
| c1cc2c(cc1[C@H]1OC[C@@H]3[C@H]1CO[C@H]3c1ccc3c(c1)OCO3)OCO2 | inactive | – |
| CC1=CC[C@@H]2[C@@H](C1)c1c(O)cc(CC#CCCCNS(C)(=O)=O)cc1OC2(C)C | inactive | – |
| COC(=O)[C@H]1C(=O)c2ccccc2O[C@@](C(=O)OC)(c2ccccc2)[C@@H]1c1ccccc1 | – | -63.3% [at 11.4 µM] |
